Experimental data reported in PubChem BioAssay AID493076 (National Center for Advancing Translational Sciences (NCATS), 2011).
This is one part of the list. Inconclusive results are not listed. Activity calls are given as the source filed them. The call rests on the fitted dose curve; in most records, active means well fitted curve in the direction sought with a large enough effect; inconclusive means small, poorly fitted or top-dose-only effect, or effect the other way, or another doubt; inactive means no such curve, though single readings can be large or run the other way. Residues, ends and D or L forms follow the SMILES beside them. *: point of attachment. OPac = O=C(CO*)c1ccccc1; Bz = O=C(c1ccccc1)*

target: Thyrotropin-releasing hormone receptor (Homo sapiens) (UniProt P34981); assay: qHTS for Small Molecule Agonists and Allosteric Enhancers of Human TRH Receptor: Confirmation Screen for Enhancers; details: TRH receptor cell assay, enhancer confirmation qHTS; series mostly up to 46.1 µM
Sequence (P34981 whole entry, looked up): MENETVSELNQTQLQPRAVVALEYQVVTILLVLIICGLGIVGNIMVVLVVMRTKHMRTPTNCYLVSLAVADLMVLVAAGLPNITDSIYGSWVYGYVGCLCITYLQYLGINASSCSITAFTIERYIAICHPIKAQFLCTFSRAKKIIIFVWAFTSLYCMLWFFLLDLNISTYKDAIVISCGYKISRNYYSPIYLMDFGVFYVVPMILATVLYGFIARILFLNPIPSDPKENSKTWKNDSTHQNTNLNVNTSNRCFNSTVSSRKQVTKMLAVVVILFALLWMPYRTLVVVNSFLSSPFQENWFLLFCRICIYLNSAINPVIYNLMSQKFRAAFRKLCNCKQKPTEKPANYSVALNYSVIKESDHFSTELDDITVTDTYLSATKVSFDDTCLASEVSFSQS
Text: NIH Chemical Genomics Center [NCGC]
NIH Molecular Libraries Probe Centers Network [MLPCN]
Assay Submitter (PI): Marvin Gershengorn
This project aims to identify small drug-like molecules that activate (agonists) the thyrotropin releasing hormone (TRH) receptor (TRHR) or enhance its TRH-stimulated activity (allosteric enhancers). TRHR, a drug-accessible cell surface receptor expressed in specific brain regions, and its ligand TRH have been implicated in several central nervous system disorders, including depression and anxiety. Small molecule TRHR agonists or allosteric enhancers that are metabolically stable and able to cross the blood-brain barrier might serve as probes to elucidate the roles of brain TRH receptors in animal models, and might be valuable as lead compounds for the development of drugs to treat patients with central nervous system disorders.
Upon TRHR-Gq activation in TRHR cells, intracellular calcium is released from stores in the endoplasmic reticulum. […] This primary screen measures compound-induced enhancement of an EC20 stimulation of the receptor by its native ligand.
For the HTS assay freshly prepared cells are plated at a density of 2000/well in 3 ul of complete DMEM medium containing 10% serum in 1536-well plates and cultured over night at 37 C in a humidified incubator with 5% CO2. The next day, 2 ul of a no wash calcium dye (ABD Bioquest) was added to the cells and plates were incubated at room temperature for 1 hour. For the assay, assay plates were loaded into the FDSS kinetic plate reader. A 10 cycle (1 second/cycle) baseline measurement is taken and then the FDSS online 1536 pintool delivers 23 nl of compound library (as well as TRH controls) to the plate. The plate is measured for kinetically at 1 cycle/sec for 180 seconds and is considered to be the agonist portion of the assay (eg, compounds which activate a positive calcium response during this portion are flagged as potential agonists). Following the 180 second read, 1 ul of either an EC20 (positive modulation assay) is delivered by an onboard pipette head. Measurements are taken kinetically for an additional 180 seconds.
TRHR FDSS Screening Protocol
1. Reagent, 3 uL 2000 cells/well 1536 TC treated Black plate in media containing 10% FCS
2. Time, 18 hours, 33.5C 5% CO2 (cells grown at 37C)
3. Reagent, 2 uL ABD fluo-8 Ca dye
4. Time, 30 min-1.5hrs hours, Room temp (6 plates/batch)
5. Detector, EX 480/EM 530C, FDSS 10 cycles baseline (1sec/cycle)
6. Compound, 23 nL of stock solution from library
7. Detector, EX 480/EM 530C, FDSS 230 cycles (1sec/cycle) Agonist mode
8. Compound, 1 ul EC20 of TRH made up in HEPES HBSS, 10 nM final
9. Detector, EX 480/EM 530C, FDSS 100 cycles (1sec/cycle) Potentiator mode

outcome, inactive:
COC(=O)c1cc(N2CCNCC2)nc2ccccc12
C/C(=N/OC(=O)c1ccc(Br)cc1)c1ccc(C)cc1
NC(N)=Nc1nc(-c2ccccc2)c2cc(Cl)ccc2n1
COc1ccc(Cl)cc1NC(=O)CN(C)Cc1ccc(OC)c(OC)c1
O=c1o[nH]c(-c2ccccc2)c1N=Nc1c(F)cccc1Cl
Cc1c(/C=N\NC(=O)c2cc3ccccc3o2)c2ccccc2n1C
COc1cc(C2C3=C(CCCC3=O)OC3=C2C(=O)CCC3)ccc1OCC(=O)Nc1ccccc1
Cc1ccc(S(=O)(=O)N2CCN(CC(=O)N/N=C/c3ccc(Br)s3)CC2)cc1
CC(=O)n1c(C=Nc2ccccc2)c(O)c2ccccc21
O=C1NC(=O)C2C1C(c1ccc([N+](=O)[O-])cc1)=NN2Cc1ccccc1 (stereo not given)
CC1(C)Cc2c(cnn2-c2cccc(F)c2)C(NC(=O)c2cc[n+]([O-])cc2)C1 (stereo not given)
C/C(=C\c1ccco1)CN1CCC(N2CCC(C(=O)N3CCOCC3)CC2)CC1
Cn1cccc1C1(C(F)(F)F)NCCNC1=O (stereo not given)
Cc1cccn2c(=O)c3cc(C(=O)NC4CCCCC4)sc3nc12
CC(=O)N1CCN(CC(=O)Nc2ccc(C)c(F)c2)CC1
CC(C)c1nnc(NC(=O)CCC(=O)N2CCN(c3cccc(Cl)c3)CC2)s1
CCOc1ncccc1C(=O)OCC(=O)N1c2ccccc2CC1C (stereo not given)
Cc1ccc(-c2cn(S(=O)(=O)c3cccc([N+](=O)[O-])c3)nc2N)cc1
N#Cc1ccc(Oc2cc(C(F)(F)F)nc(-c3ccccn3)n2)cc1
O=C(Nc1ccccc1)c1cccnc1Nc1ccccc1
CCOc1cc(CN2CCCC(CO)(Cc3ccc(F)cc3F)C2)ccc1OC (stereo not given)
Cc1nn(Cc2ccccc2)c(C)c1C(=O)N1CCN(CC(=O)Nc2ccccc2Cl)CC1
Cc1cc(S(=O)(=O)c2cc3ccc(O)c(C)c3oc2=O)ccc1F
CC(=O)c1cc(NC(=O)c2ccccc2)c(=O)oc1/C=C/N(C)C
O=c1[nH]c2cccnc2n(CCNc2ncc(C(F)(F)F)cc2Cl)c1=O
Cc1ccc(Cl)c(OCC(=O)N2CCc3ccccc3C2)c1
Cc1cc(C(=O)CCl)c(C)n1CC1COc2ccccc2O1 (stereo not given)
COc1cc(/C=C(\C#N)c2nc3ccccc3[nH]2)ccc1O
Cc1csc(CN(C)C(=O)CC2C(=O)NCCN2CC(C)(C)C)n1 (stereo not given)
COC(=O)C1=C(C)NC2=C(C(=O)c3ccccc32)C1c1ccc(-c2ccc(C(=O)O)cc2)o1 (stereo not given)
O=C(CN1C(=O)c2cccc3cccc1c23)Nc1ccccc1
NS(=O)(=O)c1cccc(NC(=O)CSc2nc3ccccc3n2-c2ccccc2)c1
CCOC(=O)C1=C(O)/C(=C/c2cc(C)n(-c3ccccc3)c2C)N=C1C
CSc1nnnn1-c1c(C)cc(C)cc1C
COc1ccc(CCn2ccc(O)c(Cc3ccc(Cl)cc3Cl)c2=O)cc1OC
O=C(CNC(=O)c1ccccc1)NCC(=O)OCC(=O)c1ccccc1 (Bz-Gly-Gly-OPac)
CCc1ccccc1NC(=O)/C(=C/c1ccccc1)c1ccccc1
CC1=C(C)CC(C(=O)NC(C)CCc2ccccc2)C(C(=O)O)C1 (stereo not given)
CN(C(=O)CSc1nnc(Nc2ccccc2)s1)C1CCS(=O)(=O)C1 (stereo not given)
Cc1cc(C)c2nc3nc(C)cc(C)c3c(N)c2c1
